The results in this text go back to PubChem BioAssay (NCATS).

Results filed as inconclusive are left out. Active and inactive are the calls of the source. The call rests on the fitted dose curve; in most records, active means well fitted curve in the direction sought with a large enough effect; inconclusive means small, poorly fitted or top-dose-only effect, or another doubt; inactive means no such curve, though single readings can be large; an effect the other way counts as inactive or inconclusive.
Potency means the concentration at half of the fitted maximal effect.

One assay in a line: qHTS Screen of the MIPE 4.0 Collection Against Ewings Sarcoma (TC32) (AID 1259256). Further: nearly all actives have a fitted effect of over 45% in size.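 On viability (percent of control): 100% = DMSO-treated cells and 0% = medium-only wells without cells.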 To be noted: TC32 Ewing sarcoma viability, CellTiter-Glo, 48 h; series mostly up to 45.8 µM; viability (percent of control): at the top concentration. In outline: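 After a 4 h attachment period in RPMI/5% FBS, cells were pin-dosed with test compounds; DMSO served as negative and 9.2 uM bortezomib (final) as positive control. Luminescent CellTiter-Glo signal at 48 h defined viability.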
On to `CN1CCN(c2cc(C(=O)Nc3ccc4c(c3)-c3c(c(C(N)=O)nn3-c3ccc(F)cc3)CC4)c(Cl)cn2)CC1`, for which the Potency is 13.2 µM (active).

`CS(=O)(=O)c1ccc(-c2cnc(N)c(C(=O)Nc3ccccc3)n2)cc1`: the Potency was 4.18 µM (active).

As to `CN(C)CC(C)(C)CNc1nn2c(-c3ccccc3)nnc2cc1C1CCC1`, the Potency is 0.469 µM (active).

For `CC(=O)Nc1nc(C)c(-c2ccc(Cl)c(S(=O)(=O)NCCO)c2)s1`, the Potency was 10.5 µM (active).

As to `CCn1nnc2c(N3CCOCC3)nc(-c3ccc(NC(=O)Nc4ccc(C(=O)N5CCN(C)CC5)cc4)cc3)nc21`, the Potency is 0.0074 µM (active).

Take `CNC(=O)c1cc(Oc2ccc(NC(=O)Nc3cc(C(C)(C)C)nn3-c3ccc4ncccc4c3)c(F)c2)ccn1`: the Potency was 20.9 µM (active).

As to `O=C(NCCCNc1nc(Nc2cccc(NC(=O)N3CCCC3)c2)ncc1I)c1cccs1`, the Potency was 2.35 µM (active).

Take `Cn1c(CNc2ccc(C(=N)N)cc2)nc2cc(C(=O)N(CCC(=O)O)c3ccccn3)ccc21`: the “viability (percent of control)” value was 142% [at 23.2 µM] (inactive).

On to `Cc1ccc(C(=O)Nc2cccc(C(F)(F)F)c2)cc1-c1ccc2nc(NCCN3CCOCC3)ncc2c1`, for which the Potency is 11.8 µM (active).

As to `CNC(=O)c1ccc(N2C(=S)N(c3cnc(C#N)c(C(F)(F)F)c3)C(=O)C23CCC3)cc1F`, the Potency was 8.33 µM (active).

For `CC(C)(C)c1cnc(CSc2cnc(NC(=O)C3CCNCC3)s2)o1`, the Potency is 0.148 µM (active).

`C=C1C(=CC=C2CCC[C@]3(C)[C@@H]([C@H](C)C=C[C@H](C)C(C)C)CC[C@@H]23)C[C@@H](O)C[C@@H]1O`: the Potency was 0.833 µM (active).

In the case of `O=C(Nc1nc2cccc(-c3ccc(CN4CCS(=O)(=O)CC4)cc3)n2n1)C1CC1`, the Potency is 8.33 µM (active).

On to `O=C(O)C1(Cc2cccc(Nc3nccs3)n2)CCC(Oc2cccc(Cl)c2F)CC1` (centres undefined), for which the Potency was 0.372 µM (active).

Consider `Nc1nccc(Oc2ccc(NC(=O)c3c[nH]cc(-c4ccc(F)cc4)c3=O)cc2F)c1Cl`, for which the Potency is 2.64 µM (active).

As to `Clc1ccc2ncc(-c3cccc(NC4CNC4)n3)n2c1`, the Potency was 18.7 µM (active).

On to `O=c1[nH]nc(Sc2ncc([N+](=O)[O-])s2)n1-c1ccc2c(c1)OCCO2`, for which the Potency is 2.96 µM (active).

As for `CC(C)Nc1cc(C(F)(F)F)cc2nc(NC(=O)c3cccnc3)nn12`, the “viability (percent of control)” value is 130% (inactive).

Regarding `O=C(O)CCCc1c[nH]c2ccccc12`, the “viability (percent of control)” value is 108% (inactive).

As for `C=C1C(=CC=C2CCCC3(C)[C@@H]([C@H](C)C=CC=CC(O)(CC)CC)CC[C@@H]23)C[C@@H](O)C[C@@H]1O` (some centres undefined), the Potency is 20.9 µM (active).

For `CNc1nccc(-c2cccnc2Oc2cc(C(=O)Nc3cccc(C(F)(F)F)c3)ccc2C)n1`, the Potency was 16.6 µM (active).

On to `COc1cc2c(Nc3ccc(NC(=O)c4ccccc4)cc3)ncnc2cc1OCCCN1CCOCC1`, for which the Potency was 3.32 µM (active).

For `CCCCCCCCCC(=O)N[C@@H](Cc1c[nH]c2ccccc12)C(=O)N[C@H](CC(N)=O)C(=O)N[C@@H](CC(=O)O)C(=O)N[C@@H]1C(=O)NCC(=O)N[C@@H](CCCN)C(=O)N[C@@H](CC(=O)O)C(=O)N[C@H](C)C(=O)N[C@@H](CC(=O)O)C(=O)NCC(=O)N[C@H](CO)C(=O)N[C@@H]([C@@H](C)CC(=O)O)C(=O)N[C@@H](CC(=O)c2ccccc2N)C(=O)O[C@@H]1C`, the “viability (percent of control)” value is 134% (inactive).

For `Cc1nc(N)ncc1-c1nc(N2CCOCC2)c2sc(C(C)(C)O)cc2n1`, the Potency was 2.35 µM (active).

For `Cc1ccc(CN2CCNCC2)cc1NC(=O)CNc1ccc(F)c(F)c1`, the Potency is 13.2 µM (active).

For `CN(C1CCc2c(c3ccccc3n2CC(=O)O)C1)S(=O)(=O)c1ccc(F)cc1` (centres undefined), the “viability (percent of control)” value is 129% (inactive).

With `Cc1c(Cn2c(C)nc3c(C(=O)O)cc(N4CCOCC4)cc32)cccc1C(F)(F)F`, the Potency was 14.8 µM (active).

As for `CNC(=O)c1ccccc1Nc1nc(Nc2ccc(N3CCOCC3)cc2OC)ncc1Cl`, the Potency was 0.662 µM (active).

As for `CC(C)c1cc(C(=O)N2Cc3ccc(CN4CCN(C)CC4)cc3C2)c(O)cc1O`, the Potency was 0.209 µM (active).

For the molecule `COc1cc2c(Oc3ccc(NC(=O)C4(C(=O)Nc5ccc(F)cc5)CC4)cc3F)ccnc2cc1OCCCN1CCOCC1`, the Potency was 1.66 µM (active).

Take `CCNC(=O)Nc1ccc2ncc(Nc3ccc(C)cc3)nc2n1`: the Potency was 1.32 µM (active).

For `CN(C)c1nc(Cc2ccc(NC(=O)c3ccc4ccccc4c3)cc2)nc(Cl)c1CC(=O)O`, the “viability (percent of control)” value is 150% (inactive).

For `COC(=O)Nc1ccc(-c2nc(N3CCOCC3)c3cnn(C4CCN(Cc5cccnc5)CC4)c3n2)cc1`, the Potency is 0.0469 µM (active).

On to `CC(C)(C)c1cc(C(C)(C)C)c(NC(=O)c2c[nH]c3ccccc3c2=O)cc1O`, for which the “viability (percent of control)” value was 131% (inactive).

Consider `Cc1cc(Nc2cc(N3CCN(C)CC3)nc(C=Cc3ccccc3)n2)n[nH]1`, for which the Potency is 2.41 µM (active).

Another assay can be described thus: Identifying Small Molecule Inhibitors of Pancreatic Cancer Stem Cells (Panc1, Spheroid) (AID 1259359).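 Further: compound exposure lasted 48 h before reading.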 To be noted: Panc1 spheroid cancer stem cell viability; series mostly up to 46.1 µM; viability, % of control: at the top concentration. In outline:
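Monolayer and spheroid cultures are compared. Spheroids form over 14 days in stem cell medium on hydrogel-coated low-attachment plates, then are exposed to compound for 48 h before CellTiter-Glo luminescence.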
In the case of `CN1CCN(c2cc(C(=O)Nc3ccc4c(c3)-c3c(c(C(N)=O)nn3-c3ccc(F)cc3)CC4)c(Cl)cn2)CC1`, the Potency was 23.5 µM (active).

Consider `CNC(=O)c1cc(Oc2ccc(NC(=O)Nc3cc(C(C)(C)C)nn3-c3ccc4ncccc4c3)c(F)c2)ccn1`, for which the Potency was 13.2 µM (active).

As for `CC(C)(C)c1cnc(CSc2cnc(NC(=O)C3CCNCC3)s2)o1`, the Potency is 0.418 µM (active).

Consider `O=c1[nH]nc(Sc2ncc([N+](=O)[O-])s2)n1-c1ccc2c(c1)OCCO2`, for which the Potency was 5.26 µM (active).
